Mtb bLac sens: beta-lactam sensitization of Mtb H37Rv | M. tuberculosis H37Rv growth with meropenem, percent inhibition | inhibition, % at 25 µM | actives 0.27% (n = 330,000); call rule not given here;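 note: growth measured after seven days incubation then overnight dye step; 0% = bacteria only wells and 100% = bacteria with antibiotic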
CCHF vOTU inh: blocks the CCHF virus ovarian tumor domain protease; CCHFV vOTU protease, Pep-AMC fluorescence; actives 0.55% (n = 370,000); inhibition, % at 11.5 µM; in the data active = inhibition above about 30%; note: 0% = vehicle wells with enzyme and 100% = no enzyme wells
GDH-TPI counter-1: counter-screen for M. tuberculosis FBA inhibitors: GDH-TPI coupled enzymes. GDH-TPI coupled enzyme counterscreen, NADH absorbance. inhibition, % at 4.8 µM. actives 1.2% (n = 360,000). AID 588335; in the data active = inhibition above about 30%;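 note: 0% = DMSO wells and 100% = wells lacking the enzyme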
FBA Mtb inh: Mtb fructose-bisphosphate aldolase inhibition | P9WQA3 | purified M. tuberculosis FBA, fluorescence read-out | inhibition, % at 1 µM | actives 2.3% (n = 360,000) | AID 588726;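 note: 0% = vehicle and 100% = reference inhibitor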
Target sequence (P9WQA3 whole entry, looked up): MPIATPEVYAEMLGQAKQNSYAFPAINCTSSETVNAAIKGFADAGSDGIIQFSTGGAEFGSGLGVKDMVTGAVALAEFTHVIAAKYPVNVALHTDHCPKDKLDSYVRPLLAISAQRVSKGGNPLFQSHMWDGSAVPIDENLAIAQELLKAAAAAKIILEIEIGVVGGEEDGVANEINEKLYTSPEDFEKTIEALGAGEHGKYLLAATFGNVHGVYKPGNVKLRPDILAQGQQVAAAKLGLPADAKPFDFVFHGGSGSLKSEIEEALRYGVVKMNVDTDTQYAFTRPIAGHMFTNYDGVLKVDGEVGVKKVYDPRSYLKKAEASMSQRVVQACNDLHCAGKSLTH
RecA intein inh: inhibitors of M. tuberculosis RecA intein splicing; P9WHJ3; actives 0.75% (n = 290,000); AID 2221; inhibition, % (no concentration beside the values); cell-free RecA intein splicing, fluorescence; in the data active = inhibition above about 30%;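 note: 0% = vehicle wells and 100% = reference inhibitor control wells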
Mtb FBA confirm: confirmation of M. tuberculosis fructose-bisphosphate aldolase inhibitors; shares compounds with FBA Mtb inh; purified M. tuberculosis FBA, fluorescence read-out; inhibition, % at 1 µM; actives 78% (n = 5,600); AID 651616;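 note: 0% = vehicle wells and 100% = reference inhibitor wells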
GDH-TPI counter-2: GDH-TPI inhibition counter-screen for FBA inhibitors; shares compounds with FBA Mtb inh; GDH-TPI coupled enzyme counterscreen, fluorescence; inhibition, % at 1 µM; actives 81% (n = 5,600); AID 652141; in the data active = inhibition above about 10%
Numbers without * were called inactive. The list is not random: actives were taken first. Their share in the collection is about 4.2%. Cut-off read from the data, not from the text of the source, unless noted: active = inhibition above about 27%; inactive = the rest.

How did COC(=O)[C@]12C[C@H](CC(=O)N3CCCC3)C(=O)N(Cc3ccco3)C1=C[C@H](C(C)C)O[C@@H]2C1CC1 do in these assays?
CCHF vOTU inh: -0.9

Results for CCN1CCSc2ccc(C(=O)NCc3ccccc3F)cc21 ?
Mtb bLac sens: 2.2; CCHF vOTU inh: -122.1; GDH-TPI counter-1: 12.0; FBA Mtb inh: 86.9*; RecA intein inh: -6.0; Mtb FBA confirm: active; GDH-TPI counter-2: active

How did COc1cccc2c(=O)c(SC(F)(F)C(F)C(F)(F)F)c(C)[nH]c12 (stereo not given) do in these assays?
Mtb bLac sens: 1.4; CCHF vOTU inh: -12.4; GDH-TPI counter-1: 13.7; FBA Mtb inh: 34.8*; RecA intein inh: 0.9; Mtb FBA confirm: 113.9*; GDH-TPI counter-2: 99.9*

How did CCCCc1cc(=O)oc2cc(C)cc(OCC(=O)N3CCC(C(=O)O)(c4ccccc4)CC3)c12 do in these assays?
Mtb bLac sens: -6.4; CCHF vOTU inh: -7.5; GDH-TPI counter-1: 9.7; FBA Mtb inh: 62.4*; RecA intein inh: 5.6; Mtb FBA confirm: 51.8*; GDH-TPI counter-2: 34.1*

How did Cc1cc(NC(=O)Nc2cccc(F)c2)n(-c2ccccc2)n1 do in these assays?
CCHF vOTU inh: -0.6

Results for O=C(NCc1ccccc1)C1(C(=O)C2CC2)CC(c2ccccc2C(F)(F)F)=NO1 (stereo not given) ?
CCHF vOTU inh: 0.9

Results for COc1ccc(C(=O)C2(C(=O)NCc3ccccc3)CC(c3ccccc3C(F)(F)F)=NO2)cc1 (stereo not given) ?
CCHF vOTU inh: 14.8

Results for COC(=O)c1cc2c(c3c4cc(OC)ccc4n(S(=O)(=O)c4ccccc4)c13)C(=O)N(Cc1ccc(C(F)(F)F)cc1)C2 ?
CCHF vOTU inh: -2.7

What do the screens show for `COc1ccc(-c2c3c(cc4ncn(Cc5ccccc5)c24)COC3=O)cc1`?
Mtb bLac sens: -6.2; CCHF vOTU inh: -1.5; GDH-TPI counter-1: 4.4; FBA Mtb inh: 62.5*; Mtb FBA confirm: 141.2*; GDH-TPI counter-2: 138.1*

How did CCCCN(CC)CCNC(=O)c1cc2c(-c3ccc(Cl)cc3)nn(C)c2s1 do in these assays?
Mtb bLac sens: 99.3; CCHF vOTU inh: -26.0; GDH-TPI counter-1: 1.5; FBA Mtb inh: 77.1*; RecA intein inh: 2.6; Mtb FBA confirm: 5.3; GDH-TPI counter-2: -3.8

Results for Cc1nc2ccccc2c2nc(N)nn12 ?
Mtb bLac sens: -5.8; CCHF vOTU inh: -9.4; GDH-TPI counter-1: 5.1; FBA Mtb inh: 5.9; RecA intein inh: 0.7

What do the screens show for `CCCCN(CCCC)Cc1cc(=O)oc2cc(OC)ccc12`?
CCHF vOTU inh: -13.7; FBA Mtb inh: 44.8*; Mtb FBA confirm: active; GDH-TPI counter-2: active

Results for O=C(COc1ccc(Br)cc1)Nc1ccc(NC(=O)c2ccccc2)cc1 ?
Mtb bLac sens: -0.1; CCHF vOTU inh: 11.9; GDH-TPI counter-1: 2.8; FBA Mtb inh: 2.8; RecA intein inh: -0.1

What do the screens show for `CCCc1cc(=O)oc2cc(C)cc(OCC(=O)NCCCN3CCCC3=O)c12`?
Mtb bLac sens: 3.1; CCHF vOTU inh: -12.1; GDH-TPI counter-1: 0.0; FBA Mtb inh: 66.4*; RecA intein inh: 0.6; Mtb FBA confirm: active; GDH-TPI counter-2: active

What do the screens show for `Cc1nn(-c2ccccn2)c2nc(-c3cccs3)cc(C(=O)NCc3ccco3)c12`?
Mtb bLac sens: -9.1; CCHF vOTU inh: -55.1; GDH-TPI counter-1: 30.3; FBA Mtb inh: 48.4*; RecA intein inh: 3.1; Mtb FBA confirm: 58.5*; GDH-TPI counter-2: 61.4*

Results for N#Cc1nc(-c2ccco2)oc1NCc1ccccc1Cl ?
Mtb bLac sens: -7.9; CCHF vOTU inh: -4.3; GDH-TPI counter-1: 18.6; FBA Mtb inh: 35.4*; RecA intein inh: 0.4; Mtb FBA confirm: 88.7*; GDH-TPI counter-2: 79.2*

What do the screens show for `C=CCc1ccc(O)c(-c2cc(CC=C)ccc2O)c1`?
Mtb bLac sens: -6.4; CCHF vOTU inh: 0.8; GDH-TPI counter-1: 10.8; FBA Mtb inh: 33.7*; RecA intein inh: 16.3; Mtb FBA confirm: 86.3*; GDH-TPI counter-2: 63.1*

How did CCOC(=O)Nc1ccc([N+](=O)[O-])cc1OC do in these assays?
Mtb bLac sens: 0.8; CCHF vOTU inh: -4.8; GDH-TPI counter-1: 13.8; FBA Mtb inh: 0.1; RecA intein inh: -0.6

What do the screens show for `CCOC(=O)[C@@]12CN(C(=O)OC(C)(C)C)CC=C1N(Cc1ccc(OC)cc1)C(=O)[C@H]2CC(=O)NCc1ccccc1`?
CCHF vOTU inh: 12.4

Results for CCOC(=O)COc1c(OC)cc(Cl)cc1C1Nc2ccccc2C(=O)N1c1cccc(C)c1 (stereo not given) ?
Mtb bLac sens: -1.5; CCHF vOTU inh: -33.4; GDH-TPI counter-1: 0.8; FBA Mtb inh: 17.5; RecA intein inh: 14.2

Results for COc1ccc(-c2cn3ccc4ccccc4c3n2)cc1 ?
Mtb bLac sens: 64.1; CCHF vOTU inh: -3.7; GDH-TPI counter-1: 13.3; FBA Mtb inh: 44.0*; RecA intein inh: 1.7; Mtb FBA confirm: 2.3; GDH-TPI counter-2: -3.6

Results for COC(=O)C1CN(Cc2cn(Cc3ccc(C)cc3)nn2)CCS(=O)(=O)N1Cc1ccccc1 (stereo not given) ?
CCHF vOTU inh: 2.4

How did C/C=C/C=C/C(=O)c1cc(C)c(OC(=O)CNC(=O)OC(C)(C)C)c(C)c1O do in these assays?
CCHF vOTU inh: 6.3

How did c1ccc2[nH]c(-c3ccnc4ccccc34)nc2c1 do in these assays?
Mtb bLac sens: 0.6; CCHF vOTU inh: -18.6; GDH-TPI counter-1: 25.1; FBA Mtb inh: 45.2*; RecA intein inh: -0.5; Mtb FBA confirm: 119.0*; GDH-TPI counter-2: 86.8*

How did COc1cccc(/C=N/NC(=O)c2ccc3nc[nH]c3c2)c1 do in these assays?
Mtb bLac sens: -10.3; CCHF vOTU inh: -7.5; GDH-TPI counter-1: 11.6; FBA Mtb inh: -1.2; RecA intein inh: -0.9

Results for Cc1ccc(NC(=O)CN(C)C(=O)C(C)OC(=O)c2ccccc2NCCO)cc1 (stereo not given) ?
Mtb bLac sens: -2.7; CCHF vOTU inh: -185.9; GDH-TPI counter-1: 8.0; FBA Mtb inh: 92.4*; RecA intein inh: -0.3; Mtb FBA confirm: 98.0*; GDH-TPI counter-2: 72.9*

How did CC(C)NC(=O)N[C@H]1C[C@@H]2O[C@H](CO)CC[C@@H]2O[C@@H]1CCc1ccc(-c2ccccc2F)cc1 do in these assays?
CCHF vOTU inh: 2.6

Results for Cc1ccc(C)c(-c2ccc(=O)n(Cc3ccc(F)cc3Cl)n2)c1 ?
Mtb bLac sens: 8.8; CCHF vOTU inh: 7.6; GDH-TPI counter-1: -1.1; FBA Mtb inh: -1.3; RecA intein inh: 22.0

Results for C[C@H]1COc2cccc(N3CCSCC3)c2S(=O)(=O)N1C ?
CCHF vOTU inh: -10.9

Results for C=C(C)CN(CC)C(=O)CN1C(=O)NC2(CCCc3ccccc32)C1=O (stereo not given) ?
Mtb bLac sens: -1.9; CCHF vOTU inh: 9.3; GDH-TPI counter-1: -3.2; FBA Mtb inh: 62.9*; RecA intein inh: 0.1; Mtb FBA confirm: 100.7*; GDH-TPI counter-2: 85.4*

How did N#Cc1c(C(F)(F)F)cc(-c2ccccc2)nc1SCCN1CCOCC1 do in these assays?
Mtb bLac sens: 6.1; CCHF vOTU inh: -12.6; GDH-TPI counter-1: 1.4; FBA Mtb inh: 46.9*; RecA intein inh: 1.9; Mtb FBA confirm: -2.0; GDH-TPI counter-2: -5.0

Screening data: PubChem BioAssay, several laboratories
